# Source: PubChem BioAssay (several laboratories)
# Most compounds without a hit are left out; they make up all but 3% or so of the library.
# Efa HMGR inh = inhibitors of E. faecalis class II HMGR, primary screen, biochemical, Enterococcus faecalis | HMG-CoA reductase (Enterococcus faecalis, mvaE) | purified E. faecalis HMGR, NADPH absorbance 340 nm kinetic | inhibition, % at 10 µM | 190,000 tested, 0.41% active | AID 1066, 2008;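 active means inhibition above a set limit, the median over all tested compounds plus 3 SD, cut at about 9.5% in these data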;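 further: enzyme runs in reverse so mevalonate oxidation gives rising NADPH absorbance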
# L929 necroptosis = inhibitors of zVAD-triggered necroptosis, primary screen, L929 cells. AID 1377, 2008. L929 zVAD necroptosis rescue, ATP luminescence, 24 h; with zVAD 60 µM. viability rescue, % at 10 µM. 220,000 tested, 0.38% active;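 active means activation, scaled between plate controls, above about 75%, limit read from the data; inactive means activation under that limit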
# TNF necrop inh = inhibitors of TNF-alpha triggered necroptosis, primary screen, cell-based, Jurkat FADD-/-, single concentration; Jurkat FADD-/- TNF necroptosis rescue, ATP luminescence, 24 h; 0 = TNF only, 100 = no-TNF cells; activation (protection from cell death), % at 10 µM; 220,000 tested, 0.068% active; AID 463075, 2010;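 active means activation, meaning protection from cell death, of at least 50% relative to plate controls; inactive means activation below 50%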;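 further: necroptosis triggered by 40 ng/mL TNF-alpha added together with compound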
# ROMK primary = ROMK potassium channel modulators, primary screen, cell-based, thallium flux, MLSMR library. ATP-sensitive inward rectifier potassium channel 1 (Homo sapiens), P48048. Tet-inducible ROMK, thallium flux fluorescence; actives lie on both sides. B-score at 10 µM. 130,000 tested, 2% active;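 active means signal ratio slope over the read window, or its plate-corrected B-score, at least 3 SD from the plate mean, either direction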;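 further: B-score of the F/F0 ratio slope over 7 to 12 s after thallium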
# m-calpain inh = inhibitors of pig calpain II, primary screen, biochemical, fluorogenic peptide substrate, 1536-well; 220,000 tested, 0.37% active; inhibition, % at 16 µM; purified calpain II, 30 min;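 active means inhibition above about 50%, limit read from the data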
# 14-3-3 Bad PPI = inhibitors of 14-3-3 zeta/Bad binding, primary screen, biochemical, TR-FRET, bovine 14-3-3 zeta. 14-3-3 protein zeta/delta (Bos taurus), P63103. TR-FRET 14-3-3zeta/Dy647-pBad peptide displacement, 1 h. inhibition, % at 21.7 µM. 220,000 tested, 0.71% active;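 active means inhibition above about 70%, limit read from the data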
# Target sequence (P63103 whole entry, looked up): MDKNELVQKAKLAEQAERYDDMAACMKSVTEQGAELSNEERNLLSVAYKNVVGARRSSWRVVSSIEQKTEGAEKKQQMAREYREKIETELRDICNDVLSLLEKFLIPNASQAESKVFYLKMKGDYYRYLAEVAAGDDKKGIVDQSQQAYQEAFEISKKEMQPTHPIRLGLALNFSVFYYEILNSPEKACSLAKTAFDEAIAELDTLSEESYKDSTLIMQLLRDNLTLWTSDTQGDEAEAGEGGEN
# ROMK hit retest = ROMK channel modulator hit retest, confirmation, cell-based, thallium flux, duplicate, resupplied hits | shares compounds with ROMK primary | fluorescence ratio; active compounds read low | normalized thallium flux (F/F0 slope) at 10 µM | 3,000 tested, 54% active | AID 1917, 2009;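 active means Flux at 10 µM at least 3 SD below or above vehicle control mean in one or both replicates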
# Numbers stand for hits; - = inactive; ? = inconclusive; . = no result shown.
SMILES,Efa HMGR inh,L929 necroptosis,TNF necrop inh,ROMK primary,m-calpain inh,14-3-3 Bad PPI,ROMK hit retest
O=C(CCN1CCCCC1)NCC1OCCc2ccccc21 (centres undefined),-,-,-,-,-,-,.
CN(C)S(=O)(=O)Oc1cccc(C(=O)Nc2ccc(Cl)cc2)c1,-,-,-,.,-,-,-
O=C(/C=C/c1ccccc1[N+](=O)[O-])NCc1cccnc1,-,-,-,.,-,-,.
COc1cc(NC(=O)CN2CCC(C)CC2)c(C)cc1[N+](=O)[O-],-,-,-,.,-,-,.
c1ccc2c(-c3[nH]ncc3CNCCCn3ncc4ccccc43)cccc2c1,-,-,-,-1.79,-,-,?
Cc1cc(C)nc(NS(=O)(=O)c2ccc(NC(=O)CSc3nc(-c4ccccc4)c(C#N)c(=O)[nH]3)cc2)n1,-,-,-,-,-,-,.
CC1=CC2=NC(=O)CC(C)(C(=O)N(CC(=O)NC(C)(C)C)Cc3cccs3)N2C=C1 (centres undefined),-,-,-,.,-,-,.
COc1cc(/C=C2/C(=O)ON=C2c2ccccc2)ccc1O,-,-,-,-6.8,-,-,0.044
O=C(OC(c1ccc(NS(=O)(=O)c2ccccc2)cc1)(C(F)(F)F)C(F)(F)F)c1ccccc1,-,-,-,-4.5,-,-,0.062
Cc1ccc(/C=C2/C(=O)ON=C2c2ccccc2)o1,.,-,-,.,-,-,0.04
COc1ccc(OC)c(C2CC(c3c(-c4ccccc4)c4cc(Cl)ccc4[nH]c3=O)=NN2S(C)(=O)=O)c1 (centres undefined),-,-,-,.,-,-,?
Cc1cc(F)ccc1N1CCC(N2CCN(CCC(C)C)C(CCO)C2)CC1 (centres undefined),-,-,-,-2.78,-,-,0.0578
CC(CCc1ccccc1)NC(=O)/C=C/c1ccc(F)cc1 (centres undefined),-,-,-,2.1,-,-,-
C[C@H]1[C@H](C)CC[C@]2(C)CC[C@]3(C)C(=CC[C@@H]4[C@@]5(C)CC[C@@H](O)[C@](C)(C(=O)O)[C@@H]5CC[C@]43C)[C@H]12,.,-,-,.,-,-,-
CCOC(=O)c1c(NC(=O)CCC(=O)O)sc2c1CC(C)(C)OC2,-,-,-,-,-,-,.
N#C/C(=C\c1cc2ccccc2nc1N1CCOCC1)C(=O)Nc1ccc(N2CCOCC2)cc1,-,-,-,.,-,-,.
CC(=O)NC12CC3CC(C1)CC(C(=O)OCC(=O)NC(=O)c1cccn1C)(C3)C2,-,-,-,-,-,-,.
Cc1ccc(Cn2ncc3c(N4CCN(c5ccccc5C)CC4)ncnc32)cc1,-,-,-,.,-,-,.
CC(=O)Nc1ccc(/C=C/c2ccc3c([N+](=O)[O-])cccc3n2)cc1,-,-,-,-,-,-,.
COc1cccc(/C=N/NC(=O)CN2CC(c3ccccc3)CC2=O)c1OC (centres undefined),-,.,-,-,-,-,.
N#Cc1c(NC(=O)C2CC=CCC2C(=O)O)sc2c1CCCCCC2 (centres undefined),-,-,-,.,-,-,.
CCOc1ccccc1C(=O)Nc1ccccc1-c1ccccc1,-,-,-,-,-,-,.
c1ccc(-c2nc(N3CCCCCC3)c3ccccc3n2)nc1,-,-,-,-2.7,-,-,0.059
Cc1ccc(Oc2c(C(N)=O)cc([N+](=O)[O-])cc2[N+](=O)[O-])cc1,-,-,-,-2.3,-,-,0.035
COc1ccc(CNC(=O)Nc2ccc(C)cc2)cc1,-,-,-,.,-,-,.
SMILES,Efa HMGR inh,L929 necroptosis,TNF necrop inh,ROMK primary,m-calpain inh,14-3-3 Bad PPI,ROMK hit retest
O=C(c1cccc2ccccc12)N1CCN(CC2CC=CCC2)CC1 (centres undefined),-,-,-,-2.6,-,-,0.059
CCN1CCc2nc3ccccc3c(C(=O)Nc3ccc(F)cc3)c2C1,.,-,-,-3.3,-,-,-
CCN1CCN(Cc2ccc(NC(=O)Nc3ccccc3)cc2)CC1,-,-,-,.,-,-,.
CC[C@H](C)[C@H](NC(N)=O)C(=O)Nc1ccc(NC(C)=O)cc1,.,-,-,.,-,-,-
C=CCNS(=O)(=O)c1cc(S(=O)(=O)NCC=C)c(OC)cc1OC,-,-,-,-,-,-,.
CC(NCC(O)COC1CCC(C(C)(C)C)CC1)c1ccccc1 (centres undefined),-,-,-,-2.34,-,-,0.058
CC(C)C(=O)OCc1cn(-c2ccc(Cl)c(Cl)c2)nn1,-,-,-,-,-,-,.
